# Measured values published in PMC11447256.
# Columns and labels:
# [1] = target: Eukaryotic translation initiation factor 3 subunit B (UniProt P55884); experiment: cross-linking mass spectrometry
# Histone H2A type 2-B = Histone H2A type 2-B (UniProt Q8IUE6); experiment: cross-linking mass spectrometry
# [2] = target: Large ribosomal subunit protein eL6 (UniProt Q02878); experiment: cross-linking mass spectrometry
# [3] = target: Large ribosomal subunit protein eL8 (UniProt P62424); experiment: cross-linking mass spectrometry
# Nucleolar protein 16 = Nucleolar protein 16 (UniProt Q9Y3C1); experiment: cross-linking mass spectrometry
# [4] = target: Large ribosomal subunit protein uL13 (UniProt P40429); experiment: cross-linking mass spectrometry
# [5] = target: Large ribosomal subunit protein eL31 (UniProt P62899); experiment: cross-link between two proteins; cross-linking mass spectrometry
# [6] = target: Large ribosomal subunit protein uL15 (UniProt P46776); experiment: cross-linking mass spectrometry
# [7] = target: Large ribosomal subunit protein eL20 (UniProt Q02543); experiment: cross-link between two proteins; cross-linking mass spectrometry
# [8] = target: Small ribosomal subunit protein uS4 (UniProt P46781); experiment: cross-linking mass spectrometry
# [9] = target: Small ribosomal subunit protein uS9 (UniProt P62249); experiment: cross-linking mass spectrometry
# [10] = target: Large ribosomal subunit protein eL19 (UniProt P84098); experiment: cross-link between two proteins; cross-linking mass spectrometry
# [11] = target: Large ribosomal subunit protein eL36 (UniProt Q9Y3U8); experiment: as above
# [12] = target: Large ribosomal subunit protein eL43 (UniProt P61513); experiment: as above
# [13] = target: Small ribosomal subunit protein eS24 (UniProt P62847); experiment: as above
# [14] = target: Small ribosomal subunit protein uS5 (UniProt P15880); experiment: as above
# [15] = target: Small ribosomal subunit protein uS8 (UniProt P62244); experiment: as above
substance,measurement,setting,value
"Small ribosomal subunit protein uS4, P46781",listed as a hit,[1],yes
"Histone H3.1, P68431",listed as a hit,Histone H2A type 2-B,yes
"Large ribosomal subunit protein uL30, P18124",listed as a hit,[2],yes
"Large ribosomal subunit protein eL13, P26373",listed as a hit,[3],yes
same,listed as a hit,Nucleolar protein 16,yes
"Large ribosomal subunit protein uL3, P39023",listed as a hit,[4],yes
same,listed as a hit,[5],yes
"Large ribosomal subunit protein uL16, P27635",listed as a hit,[4],yes
same,listed as a hit,[6],yes
"Large ribosomal subunit protein uL13, P40429",listed as a hit,[6],yes
same,listed as a hit,[7],yes
"Small ribosomal subunit protein uS3, P23396",listed as a hit,[8],yes
same,listed as a hit,[9],yes
"Large ribosomal subunit protein eL30, P62888",listed as a hit,[10],yes
"Large ribosomal subunit protein eL43, P61513",listed as a hit,[10],yes
"Large ribosomal subunit protein uL1, P62906",listed as a hit,[11],yes
"Large ribosomal subunit protein eL34, P49207",listed as a hit,[12],yes
"Small ribosomal subunit protein uS17, P62280",listed as a hit,[13],yes
"Small ribosomal subunit protein uS2, P08865",listed as a hit,[14],yes
"Small ribosomal subunit protein uS5, P15880",listed as a hit,[15],yes
